{
  "source": "PubChem BioAssay (NCATS)",
  "note": "Active and inactive are the calls of the source. The call rests on the fitted dose curve; in most records, active means well fitted curve in the direction sought with a large enough effect; inconclusive means small, poorly fitted or top-dose-only effect, or effect the other way, or another doubt; inactive means no such curve, though single readings can be large or run the other way.",
  "data": [
    {"assay": "qHTS for Inhibitors of Cell Surface uPA Generation: Validation Assay (AID 493164);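 further: RAW 264.7 macrophage cells exposed to compound for 18 h; 0% is about no effect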", "conditions": "mouse cells, plasminogen activation; series mostly up to 38.3 µM; activity change: at the top concentration", "excerpt": "NIH Chemical Genomics Center [NCGC]\nNIH Molecular Libraries Probe Centers Network [MLPCN]\nAssay Submitter (PI): Thomas Bugge\nThe overall objective of this project is to perform a quantitative high throughput screen (qHTS) to identify novel compounds that inhibit the generation of cell surface urokinase activity. The urokinase plasminogen activator (uPA) is one of the two primary endogenous systems that mediate plasminogen activation into plasmin. Members of this system, including uPA and its receptor (uPAR), are overexpressed in several malignant tumors. This system plays a major role in adhesion, migration, invasion and metastasis of cancer cells. Small molecule inhibitors of the uPA system will serve as probes to understand the molecular mechanisms of the uPA cascade and better understanding the microenvironmental circumstances that facilitate the activation of plasminogen by uPA, and finally may provide novel candidate agents for anticancer drug therapy.\n[…] […] Upon inhibition of the uPA activation cascade, the subsequent cell surface uPA activity-dependent translocation of LF into the cytoplasm is inhibited. ATP-Lite is used to measure intracellular ATP concentrations, which remain increased if LF entry into the cytoplasm is inhibited. This validation assay was performed using a small set of validation compounds.\nuPA assay protocol summary:\nRAW 264.7 cells were maintained in DMEM medium (Invitrogen, Carlsbad, CA) at 37C under a humidified atmosphere containing 5% CO2 and 95% air. The medium contained 10% FBS, 1 mM sodium pyruvate and 50 U/ml penicillin/streptamycin (Invitrogen, Carlsbad, CA). All compounds were screened as 7-point titration from 2.45 nM to 38.3 uM final concentration. The assay was performed in 1536-well format plate as follows:\n1.Dispensing RAW 264.7 cells into 1536-well, white walled tissue culture plates at a density of 4000 cells/well (4 uL).\n2.Incubation at 37 C in a 5% CO2 incubator overnight.\n3.Serially diluting compounds (1:5 serial dilution; 0.0024 uM to […] final concentration) in 23 nl DMSO.\n5.Incubating the compound and reagent-treated plates for 18 hours at 37 C in a 5% CO2 incubator.\n6.Adding ATP-Lite (3 ul).\n7.Reading plates by ViewLux with an exposure length of 5 seconds.", "values": [
      {"smiles": "Cc1nnc(SCC2=C(C(=O)O)N3C(=O)[C@@H](NC(=O)Cn4cnnn4)[C@H]3SC2)s1", "activity change": "-0.195% (inactive)"},
      {"smiles": "CC(C)(C)NCC(O)c1cc(O)cc(O)c1", "note": "(stereo not given)", "activity change": "-0.264% (inactive)"},
      {"smiles": "NC(N)=NC(=O)Cc1c(Cl)cccc1Cl", "activity change": "-0.91% (inactive)"},
      {"smiles": "N[C@@H](COP(=O)(O)O)C(=O)O", "activity change": "-0.391% (inactive)"},
      {"smiles": "O=C(O)CCCCCCCC(=O)O", "activity change": "-0.423% (inactive)"},
      {"smiles": "OC(CCN1CCCCC1)(c1ccccc1)C1CCCCC1", "note": "(stereo not given)", "activity change": "-0.741% (inactive)"},
      {"smiles": "CC(=O)[C@]1(O)Cc2c(O)c3c(c(O)c2[C@@H](O[C@H]2C[C@H](N)[C@H](O)[C@H](C)O2)C1)C(=O)c1ccccc1C3=O", "activity change": "3.19% (inactive)"},
      {"smiles": "CC(=O)Oc1cc(C(C)C)c(OCCN(C)C)cc1C", "activity change": "-1.44% (inactive)"},
      {"smiles": "CN(C(=O)CCCOc1ccc2[nH]c(=O)ccc2c1)C1CCCCC1", "activity change": "-0.668% (inactive)"},
      {"smiles": "FC(F)(F)c1ccccc1-n1ccnc1", "activity change": "0.498% (inactive)"},
      {"smiles": "O=C1CC2(CCCC2)CC(=O)N1CCCCN1CCN(c2ncccn2)CC1", "activity change": "0.734% (inactive)"},
      {"smiles": "CN(C)C/C=C(/c1ccc(Br)cc1)c1cccnc1", "activity change": "0.241% (inactive)"},
      {"smiles": "CCCN(CCC)C(=O)C(CCC(=O)O)NC(=O)c1ccccc1", "note": "(stereo not given)", "activity change": "1.24% (inactive)"},
      {"smiles": "O=C(O)CN(CCOCCOCCN(CC(=O)O)CC(=O)O)CC(=O)O", "activity change": "-0.242% (inactive)"},
      {"smiles": "Cc1cc(C)c(/C=C2\\C(=O)Nc3ccccc32)[nH]1", "activity change": "2.32% (inactive)"},
      {"smiles": "CCOC(=O)C1=C(C)NC(C)=C(C(=O)OC)C1c1cccc(Cl)c1Cl", "note": "(stereo not given)", "activity change": "-0.427% (inactive)"},
      {"smiles": "CC(C)COCC(CN(Cc1ccccc1)c1ccccc1)N1CCCC1", "note": "(stereo not given)", "activity change": "-0.684% (inactive)"},
      {"smiles": "COc1ccc2c(c1OC)C(=O)O[C@@H]2[C@H]1c2c(cc3c(c2OC)OCO3)CCN1C", "activity change": "1.57% (inactive)"},
      {"smiles": "CCn1cc(C(=O)O)c(=O)c2cc3c(cc21)OCO3", "activity change": "-0.0251% (inactive)"},
      {"smiles": "CO[C@@]1(NC(=O)CSCC#N)C(=O)N2C(C(=O)O)=C(CSc3nnnn3C)CS[C@@H]21", "activity change": "-0.306% (inactive)"},
      {"smiles": "Cc1ccc(Cl)c(Nc2ccccc2C(=O)O)c1Cl", "activity change": "-0.224% (inactive)"},
      {"smiles": "CN1C(=O)CC[C@H]1c1cccnc1", "activity change": "-0.483% (inactive)"},
      {"smiles": "CCC(=O)c1ccc2c(c1)N(CCCN(C)C)c1ccccc1S2", "activity change": "-0.99% (inactive)"},
      {"smiles": "CNC1(C)C2CCC(C2)C1(C)C", "note": "(stereo not given)", "activity change": "-2.25% (inactive)"},
      {"smiles": "CCc1cccc(N(C)C(N)=Nc2cccc3ccccc23)c1", "activity change": "0.789% (inactive)"},
      {"smiles": "COCCc1ccc(OCC(O)CNC(C)C)cc1", "note": "(stereo not given)", "activity change": "-0.469% (inactive)"},
      {"smiles": "CCCCNc1c(C(=O)OCC)c(C)nc2c1cnn2CC", "activity change": "-0.228% (inactive)"},
      {"smiles": "NC(Cc1ccc(Cl)cc1)C(=O)O", "note": "(stereo not given)", "activity change": "-1.47% (inactive)"},
      {"smiles": "COCC(=O)O[C@]1(CCN(C)CCCc2nc3ccccc3[nH]2)CCc2cc(F)ccc2[C@@H]1C(C)C", "activity change": "2.18% (inactive)"},
      {"smiles": "CCNC(=O)N1CCN(CCCC(c2ccc(F)cc2)c2ccc(F)cc2)CC1", "activity change": "1.55% (inactive)"},
      {"smiles": "C[C@]12CCC(=O)C=C1CC[C@@H]1[C@@H]2C(=O)C[C@@]2(C)[C@H]1CC[C@]2(O)C(=O)CO", "activity change": "0.855% (inactive)"},
      {"smiles": "C[C@]12C=CC(=O)C=C1CC[C@H]1[C@@H]3C[C@@H](O)[C@](O)(C(=O)CO)[C@@]3(C)C[C@H](O)[C@@]12F", "activity change": "0.432% (inactive)"},
      {"smiles": "CC(C(=O)O)c1ccc(CC2CCCC2=O)cc1", "note": "(stereo not given)", "activity change": "-0.553% (inactive)"},
      {"smiles": "Cc1nc2sccn2c(=O)c1CCN1CCC(=C(c2ccc(F)cc2)c2ccc(F)cc2)CC1", "activity change": "1.43% (inactive)"},
      {"smiles": "CCCN(CCC)CCc1cccc2c1CC(=O)N2", "activity change": "-1.06% (inactive)"},
      {"smiles": "CC(C)(Oc1ccc(CCNC(=O)c2ccc(Cl)cc2)cc1)C(=O)O", "activity change": "1.09% (inactive)"},
      {"smiles": "Nc1nc(N)c2nc(-c3ccccc3)c(N)nc2n1", "activity change": "1.34% (inactive)"},
      {"smiles": "OCCN1CCN(CCCN2c3ccccc3C=Cc3ccccc32)CC1", "activity change": "0.341% (inactive)"},
      {"smiles": "O=C(CCCN1CCC(O)(c2cccc(C(F)(F)F)c2)CC1)c1ccc(F)cc1", "activity change": "0.748% (inactive)"},
      {"smiles": "COC(=O)C1=C(C)NC(C)=C(C(=O)OCCN(C)Cc2ccccc2)C1c1cccc([N+](=O)[O-])c1", "note": "(stereo not given)", "activity change": "2.87% (inactive)"}
    ]}
  ]
}
